D1 potentiator: human D1 dopamine receptor positive modulation; P21728; HEK293 TREx D1 cells, calcium flux, dopamine EC20 potentiation; potentiation, % at 10 µM; 360,000 compounds, 0.036% hits; AID 504651; in the data active means potentiation above about 30%
TRHR PAM: allosteric enhancers of human TRH receptor; P34981; enhancement, % at 2 µM; TRHR cells, fluo-8 calcium fluorescence, EC20 TRH enhancement; 360,000 compounds, 0.66% hits; AID 493056; in the data active means enhancement above about 30%
Target sequence (P34981 whole entry, looked up): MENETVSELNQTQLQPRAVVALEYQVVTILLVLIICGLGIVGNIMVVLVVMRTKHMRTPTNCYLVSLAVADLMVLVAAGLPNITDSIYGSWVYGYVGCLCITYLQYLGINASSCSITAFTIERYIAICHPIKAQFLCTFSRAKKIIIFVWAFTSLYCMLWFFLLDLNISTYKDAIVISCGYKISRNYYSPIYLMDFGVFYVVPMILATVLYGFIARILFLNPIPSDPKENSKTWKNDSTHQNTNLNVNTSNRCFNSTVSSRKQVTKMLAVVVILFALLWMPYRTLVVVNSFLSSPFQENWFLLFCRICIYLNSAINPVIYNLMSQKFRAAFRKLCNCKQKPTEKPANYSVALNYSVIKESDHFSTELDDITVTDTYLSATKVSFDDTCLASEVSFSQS
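Enhancer read-out: after compound pinning and an initial kinetic agonist-mode read, an EC20 of TRH (10 nM final) was injected and fluo-8 calcium signal (Ex 480/Em 530) followed at 1 s/cycle for 100 cycles in TRHR-expressing cells.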
D1 ag: human D1 receptor agonism; HEK293 T-REx D1 cells, calcium flux, agonist mode; 360,000 compounds, 1% hits; AID 504660; activation, % at 2 µM; P21728
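Agonism was scored from calcium flux recorded over 180 s (1 read/s) after pintool compound addition, following a 10-cycle baseline. Cells were inducible force-coupled HEK293 TREx D1, plated overnight at 30 C and loaded with no-wash calcium dye.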
USP1 inh: blocks the human USP1/UAF1 deubiquitinase complex; O94782; recombinant USP1/UAF1, Ub-Rhodamine cleavage fluorescence; Potency, µM (doses to about 57.1 µM), most hits filed as inhibitors; 390,000 compounds, 0.23% hits; active means well fitted inhibition curve with a large enough effect; inconclusive means small, poorly fitted or top-dose-only effect; inactive means no such curve, though single readings can be large or run the other way; further: nearly all actives have a fitted effect of over 60% in size
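Step one: compound is pinned into 1nM USP1/UAF1 in HEPES pH 7.8 buffer with TCEP. Step two: 15 min room-temperature incubation. Step three: Ub-Rho (150nM final) starts cleavage, tracked by fluorescence over six one-minute reads.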
TRHR agonist: agonists of human TRH receptor | 360,000 compounds, 0.18% hits | P34981 | TRHR cells, calcium flux fluo-8, FDSS agonist mode | activation, % at 2 µM
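In this calcium-flux screen, cells bearing human TRHR are dye-loaded with fluo-8, baselined for 10 cycles, then exposed to library compounds; positive kinetic calcium responses during the agonist phase mark hits, with TRH as control.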
D1 antag: antagonists of human D1 dopamine receptor; P21728; HEK293 TREx D1 cells, calcium flux, dopamine EC80; stronger effect = lower value; activity change, negative = inhibition, % at 10 µM; 360,000 compounds, 3.2% hits; in the data active means activity change below about -30%
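Calcium flux readout: force-coupled, inducible Hek293 Trex D1 line, cells induced overnight at 30 C with tetracycline, dye-loaded 30–90 min at RT. Antagonism scored against EC80 dopamine challenge given 180 s after compound.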
Hits are given with their value; . = inactive; ? = inconclusive; / = no result shown; ! = not confirmed by another sample. The list is not random: actives were taken first. Their share in the collection is about 4.4%. Unless noted, no stated cut-off is given here; in the data, active means activation above about 30%; inactive means the rest.

SMILES	D1 potentiator	TRHR PAM	D1 ag	USP1 inh	TRHR agonist	D1 antag
Cc1ccc2c(c1)N(C(=O)N1CCC(C(=O)NC3CCCCCC3)CC1)CC(C)O2 (configuration not stated)	.	.	.	.	.	.
COc1cc(CNCC(C)C)c(Br)cc1OCC(=O)NCc1ccccc1	.	.	.	.	.	.
COc1nc(N2CCCC2)nc(-n2nnc(C(C)=O)c2C)n1	.	.	.	.	.	.
Nc1c(N2CCCC2)cc(Cl)c2nonc12	.	.	.	16µM	.	.
CCC(CC)NC(=O)Nc1ccc(F)c(Cl)c1	.	.	.	.	.	-46
Cc1ccc(C2=NN(C(=O)CN3C(=O)c4ccccc4S3(=O)=O)C(c3ccco3)C2)cc1 (configuration not stated)	.	.	.	.	.	-76
Cc1cccc(NC(=O)CCNS(=O)(=O)c2cccc3nonc23)c1	.	.	.	.	.	-50!
CN1CCN(C(=O)C2(NC(=O)Nc3cccc(F)c3)CCCCC2)CC1	.	.	.	.	.	-30
CCOC(=O)c1ccc(NC(=O)c2c(O)c3ccccc3n(C)c2=O)cc1	.	.	.	/	.	-73
COc1ccc([C@H]2/C=C\CN(C(=O)C3CCCC3)[C@@H](C)C(=O)N2Cc2ccc(F)cc2)cc1	/	/	/	.	/	/
N#CC1=C(N)N(c2ccc(Cl)cc2)C2=C(C(=O)CCC2)C1c1cc(CN2CCOCC2)cs1 (configuration not stated)	.	.	.	.	.	.
COc1ccc(CNC(=O)c2cc3c(=O)n(Cc4ccco4)ccc3nc2C)c(OC)c1	.	.	.	.	.	.
COC(=O)CCn1nc(-c2ccc(C)cc2)c2ccccc2c1=O	.	.	.	.	.	.
COc1ccc(S(=O)(=O)N(CC(=O)N2CCC(C)CC2)c2ccc(C)cc2)cc1	.	.	.	.	.	.
Cc1ccc(/C=C2/NC(=O)N(Cc3ccccc3)C2=O)s1	.	.	.	?	.	-40
CCc1ccc(OCC(=O)Nc2c(C(=O)c3ccc(Br)cc3)oc3ccccc23)cc1	.	.	.	.	.	.
Cc1cc(N2CCN(C)CC2)nc2ccc(NC(=O)c3ccccc3F)cc12	.	.	.	.	.	-42!
O=C1CN(C(=O)c2ccc(S(=O)(=O)N3CCCCC3)cc2)C(c2ccc(F)cc2)c2cc(F)ccc2N1 (configuration not stated)	.	.	.	.	.	.
CCN(CCCNC(=O)c1cc2c(=O)n(C)c3ccccc3c2s1)Cc1ccccc1	.	.	.	.	.	-36
O=C(Cc1cccs1)NC1CC(=O)N(c2cccc(F)c2)C1 (configuration not stated)	.	.	.	.	.	/
CN1CCN(C(CNC(=O)C(=O)Nc2cccc(Cl)c2)c2ccc3c(c2)OCO3)CC1 (configuration not stated)	.	.	.	.	.	.
C=CCc1cc(Cl)ccc1OC(=O)Nc1cccc(Cl)c1	.	.	.	.	.	-55
Nc1c2c(nc3ccn(-c4ccccc4)c(=O)c13)CCCCC2	.	.	.	.	.	-35.4
CC(C)c1ccc(N(C(=O)c2snc(C(N)=O)c2N)C(C(=O)NCC2CCCO2)c2ccc(N(C)C)cc2)cc1 (configuration not stated)	.	.	57	.	.	.
COCCCNCCCOc1ccc(C(C)(C)c2ccccc2)cc1	.	.	.	.	.	.
SMILES	D1 potentiator	TRHR PAM	D1 ag	USP1 inh	TRHR agonist	D1 antag
Cc1ccccc1N=C1NC(=O)C(CO)(CO)S1	.	.	.	.	.	-35.7
O=C(Nc1ccccc1N1CCCC1)c1ccc(Cl)cc1Cl	.	.	.	.	.	-33.4
O=C(C1=C[C@H](c2ccc(Br)cc2)C[C@H](OCCCCO)O1)N1CCN(Cc2ccccc2)CC1	.	.	.	?	.	-30
O=C(O)c1cccc(OCCN2CCCC2=O)c1	.	.	.	.	.	-32
Cc1cc(C)cc(-n2ccn(CC(=O)Nc3cc(C)ccc3C)c(=O)c2=O)c1	.	.	.	.	.	.
Cc1ccc2cc(C#N)c(N3CCCN(C(=O)c4cnccn4)CC3)nc2c1	.	.	.	.	.	.
COc1ccc2c(c1)CCc1c(C(=O)Nc3c(C)nn(Cc4ccccc4Cl)c3C)noc1-2	.	.	.	.	.	-40
CC(NS(=O)(=O)c1ccc2c(c1)CCN2C(=O)CCCC(=O)O)c1ccccc1 (configuration not stated)	.	.	.	.	.	.
Cc1ccc(NC(=O)c2cnc3sc(N4CCOCC4)nn3c2=O)cc1N(C)C	.	.	.	.	.	.
COc1ccc(S(=O)(=O)N2CCC(C(=O)Nc3ccc(Oc4ccccc4)cc3)CC2)cc1OC	.	32	.	.	.	.
CN1CCN(C(=O)c2ccc3c(c2)N(C)C(=O)/C(=C/c2cccc(Cl)c2)S3)CC1	.	.	.	.	.	-38
Oc1c(C(c2ccccc2F)N2CCCCC2)sc2nc(-c3ccco3)nn12 (configuration not stated)	.	.	.	.	.	/
COc1cccc(C(=O)NCC(=O)OCc2cc(=O)n3c(C)csc3n2)c1	.	34	.	.	.	.
COc1cc(OC)cc(-c2nc3nc(C)c(CCC(=O)NCCC(C)C)c(C)n3n2)c1	.	.	.	.	.	.
Cc1cccc(C)c1NC(=O)CSc1nnc(-c2cnccn2)n1C	.	.	.	.	.	-51
CSc1ccccc1OCc1cc(C(=O)N2CCC(Oc3cccnc3)CC2)no1	.	.	.	/	.	-46
COCCCNC(=O)CC(c1cc(OC)c(OC)c(OC)c1)N1Cc2ccccc2C1=O (configuration not stated)	.	.	.	.	.	.
Cc1ccc(S(=O)(=O)Nc2nc3ccc(S(C)(=O)=O)cc3s2)cc1	.	.	.	.	.	.
O=S(=O)(c1ccc(Br)cc1)c1nnn2c1nc(NCc1ccc3c(c1)OCO3)c1sccc12	.	.	.	.	.	.
CC(C)[C@H](NC(=O)c1ccc(Cl)c([N+](=O)[O-])c1)C(=O)NCc1ccc(Cl)cc1Cl	.	.	.	.	.	-39
O=C(Oc1ccc(OC(=O)C2CCC2)cc1)C1CCC1	.	.	.	.	.	-36
CCOc1ccc(-n2c(=O)c3c(C)c(C)sc3n(Cc3cc(=O)n4cc(Cl)ccc4n3)c2=O)cc1	.	.	.	.	.	-42.2
Cc1[nH]c2ccccc2c1C(=O)C(=O)N1CC(C)OC(C)C1 (configuration not stated)	.	.	.	.	.	.
O=C(CCCN=C1NS(=O)(=O)c2ccccc21)OCC(=O)c1ccc(F)cc1	.	.	56	.	.	.
O=C(Cn1c(SCC(=O)Nc2ccc(F)cc2)nc2ccccc21)NCc1ccccc1Cl	.	.	32.7	.	.	.
COc1cc(NC(=O)c2cccc([N+](=O)[O-])c2C)ccc1NC(=O)c1ccco1	.	.	.	.	.	-36

Bioassay records from PubChem.
